Source: PubChem
DT40 TDP1 no CPT: qHTS for Inhibitors of human tyrosyl-DNA phosphodiesterase 1 (TDP1): qHTS in cells in absence of CPT; DT40 Tdp1-/- hTDP1 cells, no CPT, ATP luminescence, 48 h; Potency, µM (highest dose often 46.2 µM), usual class: inhibitors; hit rate 15% among 420,000; further: nearly all actives have a fitted effect of over 55% in size
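Camptothecin absent (DMSO only). Human TDP1-complemented DT40 knockout cells, 400 cells/well, 37 °C for minimum 48 hr; ATP measured via CellTiter-Glo, 30 min dark incubation, luminescence.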
HT1080 IDH1KD tx: qHTS for induction of synthetic lethality in tumor cells producing 2HG: qHTS for the HT-1080-IDH1KD cell line; HT-1080 IDH1 knockdown viability, ATP luminescence, 48 h; Potency, µM (top dose mostly 46.1 µM), most hits filed as cytotoxic; hit rate 2% among 360,000
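% activity derives from luminescence (CellTiter-Glo), normalised to DMSO and no-cell wells. HT-1080-IDH1KD cells, 750/well, had 48 h compound exposure at 37 °C.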
KB-3-1 cytotox: qHTS assay for MDR1-selective chemotherapeutics: Primary screen using the parental adenocarcinoma cell KB-3-1. KB-3-1 viability, CellTiter-Glo ATP luminescence, 72 h. Potency, µM (doses to about 46.1 µM), usual class: cytotoxic. hit rate 1.4% among 400,000. AID 1347075, 2019; further: nearly all actives have a fitted effect of over 60% in size
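Cytotoxicity in the drug-sensitive parental line KB-3-1 was scored as loss of CellTiter-Glo luminescence following 72 h incubation with compound. Values come from curve fitting of normalized concentration-response data.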
DT40 TDP1 CPT: qHTS for Inhibitors of human tyrosyl-DNA phosphodiesterase 1 (TDP1): qHTS in cells in presence of CPT. hit rate 12% among 420,000. chicken DT40 Tdp1-/-;hTDP1 cells + 20 nM CPT, ATP luminescence, 48 h. Potency, µM (titrated, usually from 46.2 µM), hits mostly inhibitors; further: nearly all actives have a fitted effect of over 55% in size
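Chicken DT40 Tdp1-/- cells stably complemented with human TDP1 were seeded at 400 cells/well in medium containing 20 nM camptothecin, exposed to pin-transferred compounds, and grown at 37 °C for at least 48 hr. Viability was read as ATP luminescence.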
KB-V1 MDR tox: qHTS assay for MDR1-selective chemotherapeutics: Primary screen using the drug-selected MDR subline cells KB-V1; KB-V1 MDR cells viability, CellTiter-Glo, 72 h; Potency, µM (highest dose often 46.1 µM), most hits filed as cytotoxic; hit rate 3.4% among 400,000; AID 1347076, 2019; further: nearly all actives have a fitted effect of over 60% in size
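Readout: CellTiter-Glo luminescence, 10 min after addition. Cells: KB-V1 MDR subline, 72 h at 37 degrees C with compound. Analysis: corrected, normalized data fitted to concentration-effect curves.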
HT1080NT lethal: qHTS for induction of synthetic lethality in tumor cells producing 2HG: qHTS for the HT-1080-NT fibrosarcoma cell line | HT-1080-NT fibrosarcoma viability, CellTiter-Glo ATP luminescence, 48 h | Potency, µM (top dose mostly 46.1 µM), usual class: cytotoxic | hit rate 1.6% among 360,000;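 further: NT is the 2HG producing partner of a matched IDH1 knockdown line; nearly all actives have a fitted effect of over 55% in size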
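HT-1080-NT fibrosarcoma cells (2HG-overproducing), 750 cells/well in RPMI with 5% FBS, dosed after 2 h and incubated 48 h at 37C. CellTiter-Glo luminescence normalized to DMSO and no-cell wells; concentration-response curves fitted and classed.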
Large screens that a line does not name were inactive. A selection: hits, their analogues and other compounds. The true share with any hit is near 19%. The call rests on the fitted dose curve; in most records, active means well fitted curve in the direction sought with a large enough effect; inconclusive means small, poorly fitted or top-dose-only effect, or another doubt; inactive means no such curve, though single readings can be large; an effect the other way counts as inactive or inconclusive.

CCCCCCCC[n+]1cccc(C(=O)N(CC)CC)c1	DT40 TDP1 no CPT inconclusive
COc1ccc(OC)c(NC(=O)C2CCCN(S(=O)(=O)c3cccc4cccnc34)C2)c1 (centres undefined)	DT40 TDP1 no CPT 13µM, DT40 TDP1 CPT inconclusive, KB-V1 MDR tox inconclusive
CCc1cccc(NC(=O)CSc2nc3ccccc3nc2N2CCCCC2)c1	DT40 TDP1 no CPT 16µM, DT40 TDP1 CPT 12µM (no result: HT1080 IDH1KD tx, KB-3-1 cytotox, KB-V1 MDR tox, HT1080NT lethal)
CCOc1ccc2[nH]c(=O)c(C(c3nnnn3Cc3ccco3)N3CCC(C)CC3)cc2c1 (centres undefined)	DT40 TDP1 no CPT 25.9µM
Clc1cccc(-c2cc3nc4c(c(NCc5ccco5)n3n2)CCCC4)c1	DT40 TDP1 no CPT 11.2µM, DT40 TDP1 CPT 20.6µM, KB-V1 MDR tox 20.6µM, HT1080NT lethal inconclusive
COC(=O)C(CC(C)C)NC(=O)c1ccc(F)cc1 (centres undefined)	none
Oc1cccc(/C=C/c2ccc3cccc(O)c3n2)c1	DT40 TDP1 no CPT 16µM, HT1080 IDH1KD tx inconclusive, KB-3-1 cytotox inconclusive, DT40 TDP1 CPT 18µM, KB-V1 MDR tox inconclusive, HT1080NT lethal 33µM
CC(C)CCNC(=O)c1ccc2c(c1)NC(=O)C(CS(=O)(=O)Cc1cccc(Br)c1)N2 (centres undefined)	DT40 TDP1 no CPT inconclusive (no result: HT1080 IDH1KD tx, HT1080NT lethal)
Cc1cccc(-c2nc3scc(CCNC(=O)c4ccc(Br)o4)n3n2)c1	DT40 TDP1 no CPT inconclusive, DT40 TDP1 CPT inconclusive (no result: HT1080 IDH1KD tx, HT1080NT lethal)
O=C(Nc1ccc(N2CCOCC2)nc1)c1ccc(C(F)(F)F)cc1	DT40 TDP1 no CPT inconclusive, KB-3-1 cytotox inconclusive, KB-V1 MDR tox 8.2µM
Cc1cc(-c2ccc(C)c(S(=O)(=O)NCCCN3CCN(c4ccccc4)CC3)c2)on1	DT40 TDP1 no CPT 23µM, KB-3-1 cytotox inconclusive, DT40 TDP1 CPT inconclusive, KB-V1 MDR tox inconclusive, HT1080NT lethal inconclusive
Cc1ccc(OCCNC(=O)c2ccccc2O)cc1	DT40 TDP1 no CPT inconclusive, DT40 TDP1 CPT inconclusive
CCN1CCN(C(c2ccccc2OC)c2nnnn2C2CCCCC2)CC1 (centres undefined)	none
Cn1c(N)c(C(=O)c2ccccc2)c(=O)n(C)c1=O	none
O=C(COC(=O)c1c(F)cccc1Cl)NCC1CCCCC1	DT40 TDP1 CPT inconclusive
O=C(CSc1ncnc2sc3c(c12)CCC3)NCC1CCCO1 (centres undefined)	none
COc1ccc(C(=O)N(c2ccc(OC)cc2)S(=O)(=O)c2ccc3c(c2)n(C)c(=O)n3C)cc1	DT40 TDP1 no CPT inconclusive, DT40 TDP1 CPT inconclusive (no result: HT1080 IDH1KD tx, HT1080NT lethal)
O=C(c1cnc(N2CCOCC2)c2ccccc12)N1CCN(c2ccc(F)cc2)CC1	DT40 TDP1 no CPT inconclusive, DT40 TDP1 CPT 15µM, KB-V1 MDR tox inconclusive (no result: HT1080 IDH1KD tx, HT1080NT lethal)
